Screens as filed in PubChem BioAssay.
Compounds with a hit are over-represented: about 14% of the library has one in this group of screens.
HCV inhibitor = blocks hepatitis C virus; Huh7.5.1 HCVcc-Cre infection, luciferase reporter, 44 h; Potency, µM (titrated, usually from 41.8 µM), without a hit: top-dose activity change, negative = inhibition, actives largely listed as inhibitors; actives 3.4% (n = 340,000); AID 651820; further: potency means the concentration at half of the fitted maximal effect
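Cells seeded at 1,000/well and cultured 4 h, then compounds added followed by HCVcc-Cre virus (~0.5 moi). After 44 h further culture, luciferase substrate was added, plates held 15 min at room temperature, and luminescence read for 15 sec.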
Pf growth 96h = inhibits malaria parasite growth, 96 h; P. falciparum luciferase reporter growth, 96 h; Potency, µM (top dose mostly 28.7 µM), without a hit: at the highest dose activity change, negative = inhibition, most hits filed as inhibitors; actives 6.9% (n = 320,000); AID 504834; further: potency means the concentration at half of the fitted maximal effect
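Delayed-death screen, second-generation endpoint: infected erythrocytes, 2% hematocrit, 0.05% parasitemia final; 96 hours at 37 C, 5% CO2; luciferase detection reagent; luminescence decrease equals reduced growth.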
MARV entry inh = inhibitors of Marburg virus binding or cell entry. Marburg virus pseudotyped entry inhibition, cell reporter. Potency, µM (top dose mostly 37.8 µM), for inactives: at the highest dose activity change, negative = inhibition, actives largely listed as inhibitors. actives 1.8% (n = 300,000). AID 540276; calls by dose curve; tested in HEK293 cells; further: potency means the concentration at half of the fitted maximal effect
Pf growth 48h = inhibits P. falciparum growth in the first generation, 48 h. P. falciparum luciferase growth in erythrocytes, 48 h. Potency, µM (titrated, usually from 28.7 µM), for the others: at the highest dose activity change, negative = inhibition, most hits filed as inhibitors. actives 5.9% (n = 310,000). AID 504832; further: potency means the concentration at half of the fitted maximal effect
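First compound was added to culture medium, then infected red cells at 0.1% parasitemia and 2% hematocrit (final). After incubation at 37 C under 5% CO2, luciferase detection reagent was dispensed and light output recorded.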
HCMV antiviral = human cytomegalovirus inhibition. actives 4.5% (n = 410,000). HFF cells, HCMV-luciferase reporter, 72 h; stronger effect = lower value. AID 1259415. activity change, negative = inhibition, % at 57.5 µM; in the data active means activity change below about -60%; inconclusive means no clear call, values can overlap the other calls; inactive means above about -39%
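Two-dose cell screen: HFF monolayers treated with compounds and infected with luciferase-expressing HCMV at 1 PFU/cell, 72 h at 37C, then lysed for luciferase measurement.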
LASV entry inh = blocks Lassa virus binding to or entry into cells | Lassa virus pseudotype entry inhibition, cell reporter | Potency, µM (highest dose often 37.9 µM), for the others: top-dose activity change, negative = inhibition, usual class: inhibitors | actives 1.2% (n = 300,000); calls by dose curve; tested in HEK293 cells; further: potency means the concentration at half of the fitted maximal effect; nearly all actives have a fitted effect of over 50% in size
* hit, by the source's call; ? = inconclusive; / = not tested or not shown; ! = not active in a repeat; [ ] = another dose, or the depositor's remark. Unless noted, the call rests on the fitted dose curve; in most records, active means well fitted inhibition curve with a large enough effect; inconclusive means small, poorly fitted or top-dose-only effect, or another doubt; inactive means no such curve, though single readings can be large or run the other way. On the % scale 0 is the no-effect control and ±100 the full control effect.

SMILES	HCV inhibitor	Pf growth 96h	MARV entry inh	Pf growth 48h	HCMV antiviral	LASV entry inh
CCn1cc(C(=O)N2CCN(c3ccccc3)CC2)c(=O)c2cc(S(=O)(=O)N(C)C3CCCCC3)ccc21	/	/	6%[46.1 µM]	/	15	16%[46.1 µM]
CNC(=O)CN(c1ccc(Oc2ccccc2)cc1)S(=O)(=O)c1ccc(C)cc1	/	0%	-15%	-20%	-2	7.1µM*
COc1ccc(N2C(=O)CC(NCCNc3ccc([N+](=O)[O-])cn3)C2=O)cc1 (stereo not given)	2%	107%	-3%	-6%	1	23%
CCc1cccc(NC(=O)C2CCN(S(=O)(=O)c3cccc(-c4noc(C)n4)c3)CC2)c1	/	/	/	/	-61*	?
CCOc1ccc(NS(=O)(=O)c2ccc(C(=O)NCC(c3ccc(OC)cc3)N3CCCC3)cc2)cc1 (stereo not given)	?	13µM*	?	13µM*	-26	?
CN(Cc1nccs1)C(=O)c1ccc2nc(Cc3ccccc3F)oc2c1	-19%	?	/	10%	97	/
Oc1ccccc1/C=N/NC(=S)NCCc1ccccc1	11µM*	?	?	?	-70*	1%[46.1 µM]
COc1ccc(-c2csc(Nc3ccccc3)n2)cc1	14µM*	52%	?	55%	-9	?
COCCN1C(=O)CCC1(C)c1nnnn1-c1c(C)cccc1C (stereo not given)	/	/	/	/	1	/
COc1ccc2c(c1)CCC[C@]1(C)O[C@@H]1C(=O)c1ccccc1O2	/	/	/	/	-19	/
Cc1ccc(C#N)c(SCc2nnc(-c3ccc(Cl)cc3)o2)n1	1%	22%	2.1µM*	-79%	-91*	?
O=C(Nc1ccc(F)cc1)C(c1ccccc1)N1CCN(S(=O)(=O)c2ccc3ccccc3c2)CC1 (stereo not given)	-4%	0%	?	13µM*	?	-26%
COc1ccccc1CCNC(=O)CSc1ccc(-c2cccs2)nn1	-21%	-9%	1%[46.1 µM]	?	-30	-4%
COc1ccc(C2Nc3ccccc3C(=O)N2c2ccccc2)cc1CN1CCOCC1 (stereo not given)	?	?	-7%	-2%	-22	-13%
Cc1c(Br)cc(C(=O)N2CCN(CCO)CC2)c(C)c1C	20%	?	-6%	-2%	-101*	-9%
CCc1ccccc1N(C)C(=O)C1CCCN(c2ncnc3c2nc2n3CCCCC2)C1 (stereo not given)	/	/	/	/	-3	-11%[46.1 µM]
CC(=O)c1ccc(NC(=O)C(C)Sc2nnc3ccccn23)cc1 (stereo not given)	-4%	9.3µM*	10%	?	-17	-6%
Cc1ccc(-c2c(C(=O)N/N=C/c3sccc3C)nnn2-c2nonc2N)cc1	?	0.93µM*	/	?	0	/
OC(c1ccccc1)(c1ccccc1)c1nccn1-c1ccccc1	-3%	/	?	/	-1	-10%[46.1 µM]
Cc1ccc(-n2nnnc2SCC(=O)Nc2ccccc2-c2ccccc2)cc1C	?	4.7µM*	?	-16%	3	-26%
Cc1cc(C)cc(NC(=O)Cn2cc(C(=O)C3CCCCC3)c3ccccc32)c1	/	/	0%[46.1 µM]	/	-28	9%[46.1 µM]
Cc1cc(C)c2nc(N(CCCN(C)C)C(=O)c3ccc(S(=O)(=O)N4CCCCCC4)cc3)sc2c1	11µM*	12µM*	?	9.3µM*	?	?
COc1cc(C(CCN2CCCC2)c2c(OC)cc(OC)c3c(-c4ccccc4)cc(=O)oc23)cc(OC)c1OC (stereo not given)	-21%	1.9µM*	/	2.3µM*	70	/
CC(=O)N1CCN(c2ccccc2NC(=O)COc2cc(C)cc(C)c2)CC1	?	13%	9%[46.1 µM]	?	-11	-17%
CC(C)C(=O)NCCc1nc(-c2ccccc2Cl)no1	3%	/	/	/	-60*	/
SMILES	HCV inhibitor	Pf growth 96h	MARV entry inh	Pf growth 48h	HCMV antiviral	LASV entry inh
COc1ccc(CCNC2CC(=O)N(CCc3ccccc3)C2=O)cc1OC (stereo not given)	5%	19%	-4%	/	9	4%
Cc1ccccc1C(=O)N1CCN(c2ccc(NC(=O)CSc3ccc(Cl)cc3)cc2)CC1	11µM*	?	11µM*	?	-71*	?
C[C@H]1CCCCO[C@H](CN(C)Cc2ccccc2)[C@@H](C)CN([C@@H](C)CO)C(=O)c2cc(NC(=O)CCC(F)(F)F)ccc2O1	/	/	/	/	-18	/
Cc1ccc(-n2nc(C)c3c2OC(N)=C(C#N)C3c2ccccc2F)cc1 (stereo not given)	14%	?	4%	?	27	?
O=C(NCc1ccc(F)cc1F)[C@@H]1CCCN1C(=O)[C@@H]1CCCN1C(=O)c1ccccc1	/	/	/	/	-7	/
O=S(=O)(Nc1ccc(-c2ccc(N3CCCC3)nn2)cc1)c1ccc(OC(F)(F)F)cc1	/	/	/	/	28	?
CCOC(=O)CN1C(=O)[C@]2(OCCC=C[C@@H]2C)c2cc(OC)ccc21	/	/	13%[14.2 µM]	/	/	/
COCCCn1c(=N)c(C(=O)NC2CCCC2)cc2c(=O)n3cccc(C)c3nc21	/	/	20%[46.1 µM]	/	2	?
COc1cccc(CNC(=O)CCc2nnc3n(CC(C)C)c(=O)c4ccccc4n23)c1	/	/	1%[46.1 µM]	/	?	/
Cc1cccc(C)c1OCc1nc2c3cnn(-c4cccc(F)c4)c3ncn2n1	/	/	15%[46.1 µM]	/	10	21%[46.1 µM]
Cc1ccc(NC(=O)c2ccc3c(c2)CCN3S(C)(=O)=O)cc1C	11µM*	0%	?	59%	72	?
Cc1cc(O)c(C(c2ccccc2)N2CCN(c3ccccc3)CC2)c(=O)n1Cc1ccco1 (stereo not given)	/	/	/	/	-5	11%[46.1 µM]
COc1ccc(-c2c(C)nn3c(N)c(-c4ccccc4)cnc23)cc1OC	13µM*	-12%	/	?	3	/
O=C(O)C(Cc1ccccc1)Nc1ccc([N+](=O)[O-])cc1[N+](=O)[O-] (stereo not given)	2%	6.6µM*	4%[46.1 µM]	?	?	3%
Cc1cc(NC(=O)CSc2nc(C(C)C)nc3ccccc23)no1	13µM*	?	?	?	?	?
COC(=O)C1=C2SC(C)C(=O)N2C(N)=C(C#N)C1c1ccc(OC)c(OC)c1 (stereo not given)	-1%	?	11%	0%	-7	?
Cc1ccccc1OCc1n(CC(=O)OC2CC(C)CCC2C(C)C)c2ccccc2[n+]1C (stereo not given)	?	?	3.5µM*	?	-96*	?
Cc1c(C)c2c(cc(C)c3c(-c4ccc(Br)cc4)coc32)oc1=O	/	/	-22%[46.1 µM]	/	-16	15%[46.1 µM]
CC(C)(c1ccccc1)c1ccc(OCC(O)CNC2CCN(Cc3ccccc3)CC2)cc1 (stereo not given)	8.9µM*	2.1µM*	?	3.3µM*	-113*	/
COC(=O)[C@@H]1[C@@H](CO)[C@@H]2Cn3c(ccc(Br)c3=O)[C@H]1N2Cc1cc(F)ccc1F	/	/	/	/	54	/
